Experimental data as given in PubChem BioAssay AID1508648 (National Center for Advancing Translational Sciences (NCATS), 2021).
Inconclusive results are not listed. Entries that show only a call come without a potency. Active and inactive are the calls of the source. Calls follow the shape of the dose curve; as a rule, active = well fitted cell-killing curve with a large enough effect; inconclusive = small, poorly fitted or top-dose-only effect, or effect the other way; inactive = flat fitted curve, though single readings scatter.

Experiment: Cell viability assay in S16 Pmp22-HiBiT cells - Confirmatory screen
Settings: S16 Schwann Pmp22-HiBiT viability, CellTiter-Glo, 24 h; series mostly up to 27.9 µM
Description: Assay Provider: Jim Inglese Ph.D. National Center for Advancing Translational Science, National Institutes of Health, Rockville, MD CMT is a heterogeneous group of neurological disorders that affect approximately 1 in 2,500 people. In particular, the most common form of CMT, CMT1A is genetically linked to the duplication of the PMP22 gene which leads to Schwann cell overexpression, thus manifesting itself as a typical case of dose-sensitive diseases. To identify small molecule compounds that can mediate the expression of PMP22 we developed a phenotypic assay screening strategy by utilizing genome editing techniques to construct Schwann cell lines containing novel reporter technology to monitor the transcriptional or translational regulation of PMP22. For high sensitivity we use a bioluminescent reporter system embedded in the 3' UTR of the PMP22 gene (S16(c9) Pmp22-F2sN) to identify compounds that inhibit gene expression. […] We can further discriminate the effect of all transcriptionally active molecules on PMP22 translation or stability with an assay that incorporates a short NLuc peptide (HiBiT) at the C-terminus of expressed PMP22 (S16(f8) PMP22-HiBiT) allowing alpha complementation and luminescence detection of membrane-associated PMP22 protein. These assays were screened against the NCATS Sytravon Library Collection. Miniaturization of these assays to 1536-well plate format for quantitative high throughput screening (qHTS) yielded rich data sets immediately from the qHTS assay (S16(c9) Pmp22-F2sN), when compared with data from a cell viability assay (Cell TiterGlo) to identify compounds that decreased the output signals through cellular toxicity to streamline the selection process of actives for subsequent characterization using the HiBiT assay (S16(f8) PMP22-HiBiT).
Cell viability assay in S16 Pmp22-HiBiT cells PROTOCOL TABLE (format as described by Inglese J, Shamu CE and Guy RK. 2007) SEQUENCE No. (e.g., 1, 2, 3, etc.); PARAMETER (e.g., Cells, Incubation, Reagent, etc.); VALUE and DESCRIPTION. 1. Cells. Add 500-1,000 cells in 4 uL in growth media (DMEM High Glucose, No Phenol Red media + 10% heat-inactivated FBS + 1% Pen/Strep supplemented media) per well into Greiner 1536-well white/solid bottom high base, TC-treated plates. 2. Compounds. Library compounds and controls added at 23nL per well, transferred by Pin Tool. 3. Incubation. Incubate plates at 37C, 5% CO2, 95% RH for 24 h. 4. Reagent. Add 3uL CellTiter-Glo per well of Greiner 1536-well plates. 5. Incubation. Incubate plates at room temperature for 15 min., protect from light. 6. Detector. Luminescence measured using CCD-based camera (Viewlux). NOTES (numbers refer to Sequence numbers above; values are from representative experiments) 6. Luminescence Read: Clear filter; Exposure = 1 sec, Gain = High, Speed = Slow, Binning = 2X REFERENCES: 1. Inglese J, Shamu CE and Guy RK, Reporting data from high throughput screening of small molecule libraries, Nature Chemical Biology, 2007, 3(8): 438-441. doi.org/10.1038/nchembio0807-438 2. Yasgar A, Shinn P, Jadhav A, Auld DS, Michael S, Zheng W, Austin CP, Inglese J and Simeonov A, Compound Management for Quantitative High-Throughput Screening. J. Assoc. Lab. Auto., 2008, 13: 79-89. doi: 10.1016/j.jala.2007.12.004

Structure (SMILES)	Potency
CCC(=O)C1=C(c2cccc([N+](=O)[O-])c2)N(C(=O)CC)n2c(nnc2C2CCCCC2)S1	inactive
CCN(CC)CCNC(=O)c1cc(-c2ccc(Br)s2)nc2ccccc12	10.2 µM (active)
Cc1ccc(S(=O)(=O)c2nnn3c2nc(NC2CCCCCC2)c2sccc23)cc1C	inactive
Cc1ccc(CN2C(=O)C(O)(c3c(C)[nH]c4ccccc34)c3ccccc32)cc1 (stereo not given)	inactive
CCC(Sc1nc2ccccc2c2nc(-c3ccccc3)nn12)C(=O)Nc1cccc(OC)c1 (stereo not given)	inactive
CCC(=O)C1=C(c2cccc([N+](=O)[O-])c2)N(C(=O)CC)n2c(nnc2-c2ccccc2)S1	inactive
COc1ccc(Cl)cc1NC(=O)CCCS(=O)(=O)c1nc(-c2ccc(OC)c(OC)c2)cc(C(F)(F)F)n1	6.45 µM (active)
Cc1cccc(CS(=O)(=O)c2ncc(Cl)c(C(=O)Nc3nc4ccc(F)cc4s3)n2)c1	14.5 µM (active)
Cc1c(Cl)cccc1NC(=O)c1oc2ccc(S(=O)(=O)N3CCC4(CC3)OCCO4)cc2c1C	inactive
CCN(CC)c1ccc(NC(=O)C2COc3ccc(OC)cc3C2)c(C)c1 (stereo not given)	inactive
O=S(=O)(NCC(c1ccco1)S(=O)(=O)c1cccs1)c1ccc(Cl)cc1 (stereo not given)	inactive
O=C(Cn1c(-c2cccs2)cc2cc(F)ccc21)NCCCN1CCN(c2ccccc2F)CC1	inactive
O=C(Cn1c(-c2cccs2)cc2cc(F)ccc21)NCCCN1CCN(c2ccc(F)cc2)CC1	inactive
CCCCCS(=O)(=O)c1oc(-c2cccs2)nc1S(=O)(=O)c1ccc(C)cc1	18.2 µM (active)
COc1ccc(NC(=O)CCS(=O)(=O)c2nc(-c3cccs3)cc(C(F)(F)F)n2)cc1	inactive
CCOC(=O)c1c(NC(=O)c2nc(S(C)(=O)=O)ncc2Cl)sc(C(C)=O)c1C	4.57 µM (active)
COc1ccccc1NC(=O)Cn1c(=O)n(-c2cccc(Cl)c2)c(=O)c2sc3ccccc3c21	12.9 µM (active)
CCCN1CCN(CCCNC(=O)Cn2c(-c3cccs3)cc3ccccc32)CC1	inactive
Clc1cccc(-c2noc3ncnc(NC4CCCCC4)c23)c1	inactive
COCCCNC(=O)c1ccc(-n2c(-c3ccccc3)cc3c2CCC(C)C3)cc1 (stereo not given)	inactive

Structure (SMILES)	Potency
Cc1ccc(NC(=O)N2CCc3cc(S(=O)(=O)N4CCC(C)CC4)ccc32)cc1F	inactive
CCOCCCNC(=O)c1ccc(-n2c(-c3ccccc3)cc3c2CCC(C)C3)cc1 (stereo not given)	inactive
Cc1cc(C)c(NC(=O)Cn2c(=O)n(Cc3ccco3)c(=O)c3ccc(C(=O)NC4CCCC4)cc32)c(C)c1	inactive
COc1ccc(NC(=O)Cn2c(=O)n(CCC(=O)NCc3ccccc3OC)c(=O)c3ccccc32)cc1Cl	16.2 µM (active)
Cc1cc(NC(=O)C2CCCN(S(=O)(=O)c3cccc4nonc34)C2)ccc1Br (stereo not given)	inactive
COc1ccc(Br)c2c1-c1nc(NC(=O)c3cccc(C)c3)sc1C2	inactive
Cc1ccc(OCC(=O)Nc2ccc3nc(SCC(=O)N4CCc5ccccc54)sc3c2)cc1	inactive
CCOc1ccc(C(=O)c2cnc3ccc(Cl)cc3c2S(=O)(=O)c2ccc(C)cc2)cc1	inactive
COC(=O)c1c(-c2ccc(Cl)cc2)noc1N1CCN(c2cccc(C(F)(F)F)c2)CC1	10.2 µM (active)
CCc1ccc(C(=O)c2cn(CC(=O)Nc3ccc4c(c3)OCO4)c3ccc(CC)cc3c2=O)cc1	14.5 µM (active)
COc1ccccc1CNC(=O)CSc1nnc(C)c2c(C)n(-c3ccccc3)nc12	inactive
COc1ccc(-c2cc(C(F)(F)F)nc(S(C)(=O)=O)n2)cc1	18.2 µM (active)
COc1ccc(NC(=O)c2oc3ccccc3c2NC(=O)Cc2ccc(F)cc2)c(OC)c1	inactive
O=C(CCS(=O)(=O)c1nc(-c2cccs2)cc(C(F)(F)F)n1)Nc1ccc(OC(F)(F)F)cc1	inactive
Cc1ccc(C)c(NC(=O)Cn2c(=O)n(Cc3ccc4c(c3)OCO4)c(=O)c3ccc(C(=O)NC4CCCCC4)cc32)c1	inactive
CCCn1c(=N)c(C(=O)NC(C)c2ccccc2)cc2c(=O)n3ccccc3nc21 (stereo not given)	inactive
Cc1ccccc1S(=O)(=O)Cc1ccc(C(=O)N2CCN(c3cccc(Cl)c3)CC2)o1	inactive
CCOc1cc(CNc2ccc(O)cc2)cc(Br)c1OCc1ccccc1	inactive
Cc1cccc(-n2c(=O)c3c(c4cc(C)ccc4n3C)n(CC(=O)NCCC3=CCCCC3)c2=O)c1	inactive
COC(=O)c1ccccc1NC(=O)c1nc(S(=O)(=O)Cc2cccc(C)c2)ncc1Cl	inactive
